Data reported in the supplement of paper PMC11732987, “Enantioselective OTUD7B fragment discovery through chemoproteomics screening and high-throughput optimisation” (Communications Chemistry, 2025).
A number with no mark means an inactive call.

Tests used:
Test in all cases: log2 ratio of Biotin-Ahx-Ub-VS probe labelling (fragment/DMSO); higher = less target engagement (more negative = stronger competition), active = hit call of the paper (q ≤ 0.05, log2 ratio ≤ -1)
Details in all cases: compound concentration: 200 uM; treatment time: 3 h
ALG13 = target: T1, ALG13 (UniProt Q9NP73)
T1 sequence (whole entry): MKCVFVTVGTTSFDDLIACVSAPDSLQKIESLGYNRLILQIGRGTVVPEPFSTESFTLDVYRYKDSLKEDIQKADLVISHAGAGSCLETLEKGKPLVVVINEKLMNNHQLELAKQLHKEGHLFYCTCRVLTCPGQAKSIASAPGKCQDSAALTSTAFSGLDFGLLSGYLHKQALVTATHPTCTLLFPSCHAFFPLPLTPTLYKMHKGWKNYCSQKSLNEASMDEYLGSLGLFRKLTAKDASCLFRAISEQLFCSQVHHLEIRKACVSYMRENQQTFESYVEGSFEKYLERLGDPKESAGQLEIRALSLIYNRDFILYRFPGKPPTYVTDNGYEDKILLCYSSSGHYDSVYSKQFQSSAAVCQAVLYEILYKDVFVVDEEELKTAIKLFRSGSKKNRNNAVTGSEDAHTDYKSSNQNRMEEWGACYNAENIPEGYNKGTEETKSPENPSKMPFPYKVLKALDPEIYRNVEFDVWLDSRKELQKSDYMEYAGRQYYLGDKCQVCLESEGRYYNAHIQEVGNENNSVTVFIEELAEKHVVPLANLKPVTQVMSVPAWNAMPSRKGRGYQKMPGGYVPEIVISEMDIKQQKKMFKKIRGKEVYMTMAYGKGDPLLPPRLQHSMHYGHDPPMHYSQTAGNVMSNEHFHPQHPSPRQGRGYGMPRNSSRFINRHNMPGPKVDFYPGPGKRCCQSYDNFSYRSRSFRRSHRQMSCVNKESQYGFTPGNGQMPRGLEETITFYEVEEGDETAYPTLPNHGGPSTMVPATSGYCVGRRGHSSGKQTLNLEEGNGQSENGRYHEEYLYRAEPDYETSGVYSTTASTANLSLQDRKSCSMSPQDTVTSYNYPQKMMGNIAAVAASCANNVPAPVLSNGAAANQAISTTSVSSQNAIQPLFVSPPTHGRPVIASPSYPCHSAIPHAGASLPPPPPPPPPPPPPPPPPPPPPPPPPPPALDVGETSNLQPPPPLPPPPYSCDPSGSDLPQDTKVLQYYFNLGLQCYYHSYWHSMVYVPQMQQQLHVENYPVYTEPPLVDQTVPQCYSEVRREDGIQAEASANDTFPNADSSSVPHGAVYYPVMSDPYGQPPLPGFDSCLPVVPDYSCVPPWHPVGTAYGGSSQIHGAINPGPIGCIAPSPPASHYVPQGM
Outline: (§1)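 HEK293T lysate (495 µg per sample, in Tris/CHAPS/IGEPAL buffer with protease inhibitors) was exposed in triplicate for 3 h to fragment at 200 µM or to vehicle, then to Biotin-Ahx-Ub-VS at 0.5 µM final for 1 h. Labelled DUBs were enriched on NeutrAvidin, digested with LysC and trypsin, and analysed by diaPASEF LC-MS/MS. Spectronaut label-free quantities were normalised to the global median, and values are average log2 ratios of fragment over vehicle from an unpaired t-test. Only proteins with ≥2 unique peptides were used.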

ATXN3 = ATXN3 (UniProt P54252)
ATXN3, sequence (P54252 whole entry): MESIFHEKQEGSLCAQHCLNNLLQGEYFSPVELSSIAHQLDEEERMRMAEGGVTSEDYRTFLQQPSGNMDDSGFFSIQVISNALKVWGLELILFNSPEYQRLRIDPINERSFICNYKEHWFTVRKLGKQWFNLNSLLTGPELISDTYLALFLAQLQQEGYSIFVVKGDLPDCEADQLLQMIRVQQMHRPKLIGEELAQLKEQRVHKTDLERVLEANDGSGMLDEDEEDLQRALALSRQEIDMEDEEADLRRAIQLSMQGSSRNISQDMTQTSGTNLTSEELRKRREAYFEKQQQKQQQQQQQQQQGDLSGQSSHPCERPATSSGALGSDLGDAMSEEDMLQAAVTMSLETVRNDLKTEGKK
Outline: as §1

BAP1 = target: T2, BAP1 (UniProt Q92560)
T2 sequence (whole entry): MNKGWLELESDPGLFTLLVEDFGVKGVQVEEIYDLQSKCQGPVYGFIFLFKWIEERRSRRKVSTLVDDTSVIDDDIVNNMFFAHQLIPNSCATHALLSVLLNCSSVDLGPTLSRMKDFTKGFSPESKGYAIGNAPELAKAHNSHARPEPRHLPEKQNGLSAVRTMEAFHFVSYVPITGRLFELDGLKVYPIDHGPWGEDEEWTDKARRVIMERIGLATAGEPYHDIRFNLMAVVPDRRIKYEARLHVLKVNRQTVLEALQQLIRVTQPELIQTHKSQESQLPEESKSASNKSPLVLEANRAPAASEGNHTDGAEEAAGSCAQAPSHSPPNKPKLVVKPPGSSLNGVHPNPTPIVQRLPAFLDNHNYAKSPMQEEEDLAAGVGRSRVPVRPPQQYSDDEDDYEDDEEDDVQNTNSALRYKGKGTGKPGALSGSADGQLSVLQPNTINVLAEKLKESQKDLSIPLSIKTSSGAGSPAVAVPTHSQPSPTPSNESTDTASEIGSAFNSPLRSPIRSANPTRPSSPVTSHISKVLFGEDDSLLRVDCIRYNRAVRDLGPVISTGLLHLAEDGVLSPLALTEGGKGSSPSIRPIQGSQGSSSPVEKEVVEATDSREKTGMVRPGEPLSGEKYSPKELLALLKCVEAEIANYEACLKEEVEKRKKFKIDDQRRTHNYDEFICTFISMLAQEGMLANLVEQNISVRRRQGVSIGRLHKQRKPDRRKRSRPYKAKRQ
Outline: as §1

EIF3F = EIF3F (UniProt O00303)
EIF3F, sequence (O00303 whole entry): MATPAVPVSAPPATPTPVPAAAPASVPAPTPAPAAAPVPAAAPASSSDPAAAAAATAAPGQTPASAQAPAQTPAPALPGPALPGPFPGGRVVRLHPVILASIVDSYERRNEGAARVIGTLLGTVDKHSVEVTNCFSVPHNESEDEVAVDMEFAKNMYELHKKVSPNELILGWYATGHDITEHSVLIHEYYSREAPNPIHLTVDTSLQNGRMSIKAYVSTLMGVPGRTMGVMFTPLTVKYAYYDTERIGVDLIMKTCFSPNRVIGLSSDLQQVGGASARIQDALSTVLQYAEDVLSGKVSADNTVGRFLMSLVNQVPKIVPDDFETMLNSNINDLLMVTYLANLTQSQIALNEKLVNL
Outline: as §1

EIF3H = EIF3H (UniProt O15372)
EIF3H, sequence (O15372 whole entry): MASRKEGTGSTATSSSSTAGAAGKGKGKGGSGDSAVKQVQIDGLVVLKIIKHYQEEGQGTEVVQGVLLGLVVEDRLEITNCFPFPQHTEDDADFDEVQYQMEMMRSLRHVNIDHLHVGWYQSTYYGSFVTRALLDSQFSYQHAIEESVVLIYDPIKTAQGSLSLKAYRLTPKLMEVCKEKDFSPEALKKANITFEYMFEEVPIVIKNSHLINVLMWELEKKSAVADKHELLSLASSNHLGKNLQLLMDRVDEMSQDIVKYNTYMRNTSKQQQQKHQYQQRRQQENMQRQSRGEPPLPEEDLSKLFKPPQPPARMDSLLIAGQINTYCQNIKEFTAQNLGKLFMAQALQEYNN
Outline: as §1

FAM105A = target: T3, FAM105A (UniProt Q9NUU6)
T3 sequence (whole entry): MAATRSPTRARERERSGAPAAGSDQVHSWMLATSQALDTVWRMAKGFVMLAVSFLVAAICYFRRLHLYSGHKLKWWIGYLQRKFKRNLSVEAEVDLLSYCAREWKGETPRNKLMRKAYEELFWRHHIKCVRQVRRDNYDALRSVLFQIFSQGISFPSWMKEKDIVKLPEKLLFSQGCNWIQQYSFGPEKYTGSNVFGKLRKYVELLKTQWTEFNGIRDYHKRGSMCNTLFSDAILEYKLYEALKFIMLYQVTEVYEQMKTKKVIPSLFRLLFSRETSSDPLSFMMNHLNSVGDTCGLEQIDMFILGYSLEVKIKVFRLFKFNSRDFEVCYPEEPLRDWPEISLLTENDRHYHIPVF
Outline: as §1

OTUB1 = OTUB1 (UniProt Q96FW1)
OTUB1, sequence (Q96FW1 whole entry): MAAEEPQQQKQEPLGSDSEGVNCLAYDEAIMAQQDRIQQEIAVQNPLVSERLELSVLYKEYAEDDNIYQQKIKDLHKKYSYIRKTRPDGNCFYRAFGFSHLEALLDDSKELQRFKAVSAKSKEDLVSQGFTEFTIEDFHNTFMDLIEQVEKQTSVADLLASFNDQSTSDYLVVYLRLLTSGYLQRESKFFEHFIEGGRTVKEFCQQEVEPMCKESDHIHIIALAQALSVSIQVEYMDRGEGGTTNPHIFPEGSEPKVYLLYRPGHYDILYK
Outline: as §1

OTUD4 = target: T4, OTUD4 (UniProt Q01804)
T4 sequence (whole entry): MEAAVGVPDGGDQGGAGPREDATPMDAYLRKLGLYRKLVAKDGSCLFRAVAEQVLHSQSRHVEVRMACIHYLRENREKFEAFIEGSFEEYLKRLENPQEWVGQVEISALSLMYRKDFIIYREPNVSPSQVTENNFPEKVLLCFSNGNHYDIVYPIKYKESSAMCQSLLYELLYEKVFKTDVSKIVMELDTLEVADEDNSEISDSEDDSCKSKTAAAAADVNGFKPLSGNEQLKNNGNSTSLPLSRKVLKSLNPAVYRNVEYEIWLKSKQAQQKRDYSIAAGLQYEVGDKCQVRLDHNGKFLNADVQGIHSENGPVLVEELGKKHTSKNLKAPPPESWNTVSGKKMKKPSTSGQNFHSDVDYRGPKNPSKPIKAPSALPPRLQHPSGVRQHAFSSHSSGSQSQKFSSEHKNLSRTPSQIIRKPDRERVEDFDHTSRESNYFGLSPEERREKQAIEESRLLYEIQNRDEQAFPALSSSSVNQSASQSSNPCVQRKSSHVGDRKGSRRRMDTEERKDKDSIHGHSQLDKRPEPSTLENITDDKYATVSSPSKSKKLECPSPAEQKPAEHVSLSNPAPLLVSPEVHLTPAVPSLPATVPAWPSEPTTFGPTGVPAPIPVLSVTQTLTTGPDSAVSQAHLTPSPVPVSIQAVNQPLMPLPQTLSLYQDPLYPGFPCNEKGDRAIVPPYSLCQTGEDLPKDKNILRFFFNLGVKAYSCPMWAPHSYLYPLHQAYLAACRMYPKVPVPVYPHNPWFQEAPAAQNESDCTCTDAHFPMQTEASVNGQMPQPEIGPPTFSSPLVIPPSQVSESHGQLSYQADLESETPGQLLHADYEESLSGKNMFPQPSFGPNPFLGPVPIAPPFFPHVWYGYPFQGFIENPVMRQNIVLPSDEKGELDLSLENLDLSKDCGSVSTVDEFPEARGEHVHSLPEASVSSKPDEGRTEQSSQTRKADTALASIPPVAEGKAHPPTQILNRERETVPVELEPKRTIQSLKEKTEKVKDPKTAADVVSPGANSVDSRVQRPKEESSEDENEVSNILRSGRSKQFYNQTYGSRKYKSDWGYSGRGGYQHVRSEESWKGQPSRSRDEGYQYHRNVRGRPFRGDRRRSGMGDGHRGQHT
Outline: as §1

OTUD5 = target: T5, OTUD5 (UniProt Q96G74)
T5 sequence (whole entry): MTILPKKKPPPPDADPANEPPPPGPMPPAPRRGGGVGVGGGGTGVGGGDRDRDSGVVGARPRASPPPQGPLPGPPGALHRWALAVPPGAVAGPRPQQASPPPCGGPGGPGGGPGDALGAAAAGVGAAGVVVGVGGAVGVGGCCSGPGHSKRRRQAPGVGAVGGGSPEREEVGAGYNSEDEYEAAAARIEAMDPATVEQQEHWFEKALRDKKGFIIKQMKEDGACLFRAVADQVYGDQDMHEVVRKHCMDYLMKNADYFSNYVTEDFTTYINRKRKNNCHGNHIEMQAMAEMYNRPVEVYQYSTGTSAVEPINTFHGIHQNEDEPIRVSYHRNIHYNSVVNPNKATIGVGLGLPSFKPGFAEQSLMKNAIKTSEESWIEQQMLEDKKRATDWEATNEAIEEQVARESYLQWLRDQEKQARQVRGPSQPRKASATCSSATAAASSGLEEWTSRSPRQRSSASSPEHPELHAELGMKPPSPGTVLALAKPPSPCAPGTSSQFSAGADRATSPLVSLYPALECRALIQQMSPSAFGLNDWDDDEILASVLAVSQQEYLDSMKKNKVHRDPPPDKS
Outline: as §1

SMILES: Cl.O=C(CCl)N[C@H]1C[C@@H](n2cccn2)C1
- log2 ratio of Biotin-Ahx-Ub-VS probe labelling (ALG13): -0.266
- log2 ratio of Biotin-Ahx-Ub-VS probe labelling (ATXN3): -0.161
- log2 ratio of Biotin-Ahx-Ub-VS probe labelling (BAP1): -1.24 (active)
- log2 ratio of Biotin-Ahx-Ub-VS probe labelling (EIF3F): -0.862
- log2 ratio of Biotin-Ahx-Ub-VS probe labelling (EIF3H): 0.149
- log2 ratio of Biotin-Ahx-Ub-VS probe labelling (FAM105A): -0.138
- log2 ratio of Biotin-Ahx-Ub-VS probe labelling (OTUB1): -0.581
- log2 ratio of Biotin-Ahx-Ub-VS probe labelling (OTUD4): -0.0468
- log2 ratio of Biotin-Ahx-Ub-VS probe labelling (OTUD5): -0.587
